# Many of the other results were omitted from the sample, so hits are more common in it than they were.
# IL1B secr inh: blocks inflammasome-driven IL-1 beta release; THP-1 LPS/ATP IL-1B secretion, AlphaLISA, 16 h; hits give low values; activity change, % at 57.5 µM; hit rate 4.7% among 360,000; in the data active means activity change below about -50%; inconclusive means mostly about -30% to -49%
#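 Secreted IL-1B measured by AlphaLISA bead assay after 16 h compound exposure of THP-1 cells; compounds (final up to 57.5 uM) added 1 h before LPS (250 ng/mL) and ATP (1.25 mM) stimulation; lower signal means less secretion.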
# HT1080NT lethal: kills 2HG-producing HT-1080-NT fibrosarcoma cells | HT-1080-NT fibrosarcoma viability, CellTiter-Glo ATP luminescence, 48 h | Potency, µM (top dose mostly 46.1 µM), inactives show top-dose activity, negative = less viability, hits mostly cytotoxic | hit rate 1.6% among 360,000 | AID 686970;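 further: NT is the 2HG producing partner of a matched IDH1 knockdown line; potency means the concentration at half of the fitted maximal effect; 0% = DMSO-treated cells and -100% = media-only wells without cells; nearly all actives have a fitted effect of over 55% in size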
#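 Compounds were tested in concentration-response format on HT-1080-NT cells for 48 hours at 37 degrees C. Cell viability came from CellTiter-Glo luminescence; curves were classified by r2, response magnitude and activity.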
# DT40 TDP1 CPT: DT40-hTDP1 cell growth loss with CPT | hit rate 12% among 420,000 | chicken DT40 Tdp1-/-;hTDP1 cells + 20 nM CPT, ATP luminescence, 48 h | Potency, µM (top dose mostly 46.2 µM), inactives show at the highest dose activity change, negative = growth inhibition, hits mostly inhibitors; further: potency means the concentration at half of the fitted maximal effect; nearly all actives have a fitted effect of over 55% in size
#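 Chicken DT40 Tdp1-/- cells complemented with human TDP1, 400 cells/well, exposed to compounds plus 20 nM camptothecin for at least 48 h at 37 C; viability read as ATP content by CellTiter-Glo luminescence.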
# DT40 TDP1 no CPT: qHTS for Inhibitors of human tyrosyl-DNA phosphodiesterase 1 (TDP1): qHTS in cells in absence of CPT. hit rate 15% among 420,000. DT40 Tdp1-/- hTDP1 cells, no CPT, ATP luminescence, 48 h. AID 686978, 2013. Potency, µM (series often up to 46.2 µM), for the others: at the top dose activity change, negative = growth inhibition, actives largely listed as inhibitors; further: potency means the concentration at half of the fitted maximal effect; nearly all actives have a fitted effect of over 55% in size
#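 Growth of hTDP1-complemented DT40 Tdp1-knockout cells is measured by ATP luminescence after at least 48 hr compound exposure at 37 °C, with DMSO substituting for the 20 nM CPT used in the parallel screen.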
# HT1080 IDH1KD tx: toxicity to HT-1080 IDH1 knockdown cells (counter line); HT-1080 IDH1 knockdown viability, ATP luminescence, 48 h; Potency, µM (titrated, usually from 46.1 µM), without a hit: at the highest dose activity, negative = toxicity, hits mostly cytotoxic; hit rate 2% among 360,000; AID 686971;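 further: potency means the concentration at half of the fitted maximal effect; 0% = DMSO wells and -100% = cell-free medium wells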
#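 Knockdown cells (IDH1KD HT-1080) received compounds 2 h after plating at 750 cells/well and were kept 48 h at 37 °C in 5% FBS RPMI. A CellTiter-Glo luminescence read gave % activity for curve fitting.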
# 12-LOX inh: inhibitors of human 12S-lipoxygenase ALOX12 | AID 1671190 | P18054 | Potency, µM (highest dose often 108 µM), for inactives: at the highest dose activity change, negative = inhibition, actives largely listed as inhibitors | purified 12hLO, xylenol orange hydroperoxide absorbance | hit rate 1.1% among 580,000; further: potency means the concentration at half of the fitted maximal effect
# Target sequence (P18054 whole entry, looked up): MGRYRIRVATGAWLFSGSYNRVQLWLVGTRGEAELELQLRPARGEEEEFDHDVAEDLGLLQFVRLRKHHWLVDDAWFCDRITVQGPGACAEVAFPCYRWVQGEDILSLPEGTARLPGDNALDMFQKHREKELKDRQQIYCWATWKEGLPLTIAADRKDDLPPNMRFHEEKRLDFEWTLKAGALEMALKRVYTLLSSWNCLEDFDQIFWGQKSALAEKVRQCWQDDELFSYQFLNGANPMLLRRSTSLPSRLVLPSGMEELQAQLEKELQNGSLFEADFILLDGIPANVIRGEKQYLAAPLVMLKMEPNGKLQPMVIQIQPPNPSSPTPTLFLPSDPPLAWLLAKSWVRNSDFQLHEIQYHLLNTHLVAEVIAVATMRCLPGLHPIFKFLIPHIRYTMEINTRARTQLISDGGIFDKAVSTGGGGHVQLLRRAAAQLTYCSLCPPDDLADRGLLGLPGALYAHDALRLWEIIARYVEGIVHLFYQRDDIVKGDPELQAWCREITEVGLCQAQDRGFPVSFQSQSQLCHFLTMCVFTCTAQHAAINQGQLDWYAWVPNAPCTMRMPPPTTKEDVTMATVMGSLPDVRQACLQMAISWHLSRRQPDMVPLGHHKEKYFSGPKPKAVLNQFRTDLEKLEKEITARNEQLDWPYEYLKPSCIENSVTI
#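 Hydroperoxide product was detected by ferrous iron/xylenol orange as the 573 to 405 nm absorbance ratio. Arachidonic acid at 40 uM (final) was turned over for 30 min at room temperature by 150 nM human 12hLO, pH 7.0 Hepes buffer, after 15 min compound preincubation.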
# * marks the source's active call; other numbers are inactive results; i = inactive; ? = inconclusive; . = no result given; [ ] = another dose, or the depositor's remark. Unless noted, the call rests on the fitted dose curve; in most records, active means well fitted curve in the direction sought with a large enough effect; inconclusive means small, poorly fitted or top-dose-only effect, or another doubt; inactive means no such curve, though single readings can be large; an effect the other way counts as inactive or inconclusive. Unless noted, on the % scale 0 is the no-effect control and ±100 the full control effect.
SMILES,IL1B secr inh,HT1080NT lethal,DT40 TDP1 CPT,DT40 TDP1 no CPT,HT1080 IDH1KD tx,12-LOX inh
O=c1c2ccccc2c(C=Nc2ccccc2O)c(O)n1-c1nccs1,-28.7,?,-29.4%,?,4.8%,7.8%
O=C(C1CCC1)N1CCCc2cc(S(=O)(=O)Nc3ccc(F)cc3)ccc21,.,.,?,23.1µM*,.,5.2%
COc1ccc(N(C(=O)c2snc(C(N)=O)c2N)C(C(=O)NC2CCCC2)c2ccco2)c(OC)c1 (stereo not given),-70.0*,-17.8%,?,23.1µM*,?,-2.6%
O=C(NNC(=O)c1ccc2ccccc2n1)c1ccc(O)cc1,0.0,-17.8%,?,?,-27.6%,6.2%
Cc1ccc(C)c(NC(=O)CN(C)C(=O)[C@@H](NC(=O)c2ccc(C(C)(C)C)cc2)C(C)C)c1,-21.0,-0.1%,23.1µM*,18.4µM*,-19.0%,-4.6%
O=C(CCCc1c[nH]c2ccccc12)N1CCN(C(=O)c2ccco2)CC1,.,.,.,.,.,8.1%
Cc1sc2ccccc2[n+]1Cc1ccccc1,.,.,0.794µM*,1.12µM*,.,.
CC(=O)Nc1ccc(NC2=Nc3ccccc3N3C2=Nc2c(c(C)nn2-c2ccccc2)C3c2ccccc2)cc1 (stereo not given),22.3,15.6%,2.59µM*,2.31µM*,16.8%,13.2%
COc1cc(C)c(CN2CCC(n3nccc3NC(=O)C3CC3)CC2)cc1C,19.2,5.1%,8.9%,-4.3%,4.5%,-12.3%
COC(=O)N/N=C/c1ccc(-c2ccccc2Cl)o1,6.6,-18.8%,0.2%,?,-11.1%,?
CCN1CSC(=S)N(Cc2ccc(OC)cc2)C1,24.8,1.6%,5.17µM*,4.61µM*,-2.3%,-25.0%
COc1ccc(Nc2nc(N)nc(CSc3nnc(C)s3)n2)cc1,-12.1,-2.6%,-17.9%,-22.9%,-9.5%,128.0%
CCn1cc(C(=O)OCC(=O)c2cc(C)n(-c3ccc(OC(F)F)cc3)c2C)c(=O)c2ccc(C)nc21,-11.5,-8.5%,?,13µM*,11.9%,-23.5%
CCCNC(=O)C1(C)CCN(C(=O)c2ccccc2OC)C1 (stereo not given),22.2,7.5%,-19.6%,-3.4%,13.6%,13.8%
O=[N+]([O-])c1cccc(-c2csc(Nc3ccccc3)n2)c1,-104.9*,?,?,29.1µM*,?,-24.4%
COc1cccc(/C=C2/CN(C)CC3=C2OC(N)=C(C#N)C3c2cccc(OC)c2)c1 (stereo not given),?,?,18.4µM*,16.4µM*,?,?
CCN(CC)S(=O)(=O)c1ccc2c(c1)N(CC(=O)N1CCN(c3cc(Cl)ccc3C)CC1)C(=O)CO2,.,.,?,?,.,1.7%
Cc1ccc(N2C(=O)C(CC(=O)Nc3cccc(F)c3)N(CCc3ccccc3F)C2=O)cc1 (stereo not given),.,.,16.4µM*,20.6µM*,.,0.0%
Cc1c(C(=O)OC2CCC(C)CC2)[nH]c2c1C(=O)CC(c1ccccc1Cl)C2 (stereo not given),.,.,5.17µM*,4.61µM*,.,-12.0%
Cn1nc(C(=O)OCc2ccccc2)c2ccccc2c1=O,.,.,.,.,.,-2.6%
COc1ccc(-n2nc(C3CCN(C(=O)Cc4ccccn4)CC3)[nH]c2=O)cc1,.,.,.,.,.,69.0%
Cc1cc(C(=O)Nc2cccc(C)c2C)c2c(C)nn(-c3cccc(F)c3)c2n1,.,.,-2.2%,-21.4%,.,0.3%
COc1cc(C(=O)OCC(=O)Nc2ccc(SC(F)F)cc2)cc(OC)c1OC,-3.6,-7.3%,?,?,1.4%,-12.1%
COc1ccc(CN2CCC3CC2c2cc(Cl)ccc23)cc1 (stereo not given),11.2,-7.3%,18.4µM*,18.4µM*,-1.3%,-0.1%
COC(=O)N1CCC2(CC1)CC(=O)N(c1ccccc1)c1ccccc1O2,.,.,.,.,.,21.5%
SMILES,IL1B secr inh,HT1080NT lethal,DT40 TDP1 CPT,DT40 TDP1 no CPT,HT1080 IDH1KD tx,12-LOX inh
Cc1ccc(S(=O)(=O)c2ccc(Cl)cc2)cc1S(=O)(=O)N1CCN(C)CC1,2.7,-2.9%,14.1µM*,?,-19.4%,10.4%
C[C@H]1CCC/C=C/[C@@H]2C[C@H](O)C[C@H]2[C@H](O)[C@H](S(=O)c2ccc(O)cc2)CC(=O)O1 (stereo not given in full),?,?,0.581µM*,0.731µM*,0.146µM*,39.8µM*
CC(C)N(Cc1nc(-c2ccccc2)no1)C(=O)C1CCCCC1,9.3,-4.2%,?,?,10.2%,7.8%
COc1ccc(Nc2nnc(-c3ccc(C)cc3)c3ccccc23)cc1C(=O)N1CCCCC1,-74.3*,?,?,?,?,-29.5%
O[C@@H](COc1cccc2ncccc12)CN1CCN(C2c3ccccc3[C@@H]3[C@H](c4ccccc42)C3(F)F)CC1 (stereo not given in full),.,.,.,.,.,-28.4%[57.4 µM]
CC(C)CC(COCc1cccc(Cl)c1)N1CCN(C(=O)c2cccc(C(F)(F)F)c2)CCC1=O (stereo not given),-15.7,-26.5%,?,?,-23.0%,-19.5%
COc1cccc(NS(=O)(=O)c2ccc3c(c2)[C@H]2C=CC[C@H]2[C@@H](c2ccccc2Cl)N3)c1,.,.,8.2µM*,4.61µM*,.,?
CCN1CCN(C(=O)CC2Sc3ncccc3N(CC)C2=O)CC1 (stereo not given),.,.,.,.,.,1.6%
O=S(=O)(NCc1ccncc1)c1ccc(Br)s1,-9.0,-8.7%,1.84µM*,2.59µM*,-11.6%,2.3%
CC(C)(C)C1CCC(=NOC(=O)c2ccc(F)cc2)CC1 (stereo not given),8.7,10.5%,-0.7%,?,5.5%,4.2%
COc1cc(C(=O)N2CCc3c(nc(C)nc3N(C)C)C2)cc(OC)c1OC,.,.,.,.,.,-6.6%
CC(C)N(CCNC(=O)c1nn(Cc2ccccc2)c(=O)c2ccccc12)C(C)C,.,.,.,.,.,0.0%
Cn1ccc2c(C(=O)NCc3cccnc3)nc(-c3cccc4cc[nH]c34)cc21,.,.,.,.,.,77.2%[176 µM]
CCN1C(=O)[C@@H]2[C@@H](c3ccc(-c4ccc(OC)cc4)cc3)N3CCCC[C@@]3(C(=O)OC)[C@@H]2C1=O,-6.3,-1.3%,25.9µM*,16.4µM*,-13.5%,?
O[C@@H]1C[C@@H](c2nnc3n2CCN(Cc2ccccn2)C3)N(Cc2ccccc2)C1,.,.,.,.,.,83.0%
CC(C)C[C@H](NC(=O)[C@H](Cc1ccccc1)NC(=O)c1cnccn1)B(O)O,.,.,0.0042µM*,0.0075µM*,.,2.9%[57.4 µM]
Cc1csc2c(N3CCN(C(=O)NC(C)(C)C)CC3)ncnc12,21.7,-2.0%,14.6µM*,18.4µM*,-11.5%,?
Cc1ccc(COC(=O)c2[nH]c3c(c2C)C(=O)CC(c2ccc(Cl)cc2)C3)cc1 (stereo not given),.,.,11.6µM*,9.2µM*,.,-7.8%
CC(C)C[C@@H]1N[C@H](C(=O)NC2CCCC2)Cc2c[nH]c3cccc1c23,.,.,.,.,.,10.0%[176 µM]
